# Data published in PubChem BioAssay (NCATS).
# “And” between values parts separate entries of the source, which are not always exact repeats. Identical values can stand only once. Unmarked numbers belong to inactive results. Results filed as inconclusive are left out. The source made the active and inactive calls. Unless noted, calls follow the shape of the dose curve; as a rule, active = well fitted curve in the direction sought with a large enough effect; inconclusive = small, poorly fitted or top-dose-only effect, or another doubt; inactive = no such curve, though single readings can be large; an effect the other way counts as inactive or inconclusive.
# Tests used:
# [1] = target: Cytochrome P450 1A2 (Homo sapiens) (UniProt P05177); assay: p450-cyp1a2 (AID 410; calls by dose curve; also: potency is read from the fitted curve at half-maximal effect;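 as to activity change, negative = inhibition: -100% = full effect of reference inhibitor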)
# Sequence of Cytochrome P450 1A2 (Homo sapiens) (P05177 whole entry, looked up): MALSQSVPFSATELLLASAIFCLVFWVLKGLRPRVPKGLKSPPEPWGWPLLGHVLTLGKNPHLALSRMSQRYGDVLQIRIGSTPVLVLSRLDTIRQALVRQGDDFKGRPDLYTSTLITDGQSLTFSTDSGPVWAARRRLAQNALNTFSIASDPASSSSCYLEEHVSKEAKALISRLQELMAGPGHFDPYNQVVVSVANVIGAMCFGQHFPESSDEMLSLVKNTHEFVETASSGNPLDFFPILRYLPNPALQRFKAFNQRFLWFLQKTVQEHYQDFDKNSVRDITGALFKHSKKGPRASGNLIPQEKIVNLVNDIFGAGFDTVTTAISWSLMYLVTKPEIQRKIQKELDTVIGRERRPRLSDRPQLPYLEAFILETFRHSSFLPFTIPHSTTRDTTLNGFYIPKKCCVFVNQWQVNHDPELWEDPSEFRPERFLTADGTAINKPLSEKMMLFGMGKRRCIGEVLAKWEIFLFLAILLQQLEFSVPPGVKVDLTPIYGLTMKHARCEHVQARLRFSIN
# In short: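 Read-out is luminescence from luciferin produced by CYP1A2 demethylation of Luciferin-ME (100uM, at Km). Detection reagent stopped the 60 min NADPH-dependent reaction; signals were normalized to 57 uM furafylline.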
# [2] = target: Glucocorticoid receptor (Homo sapiens) (UniProt P04150); assay: GR-GFP Redistribution (AID 450;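 active = compounds whose dose series gives a full or clear partial fitted curve of increased nuclear translocation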; also: potency is read from the fitted curve at half-maximal effect); details: U2OS GR-GFP nuclear translocation, laser cytometry, 2 h
# Sequence of Glucocorticoid receptor (Homo sapiens) (P04150 whole entry, looked up, the tested form may be a part): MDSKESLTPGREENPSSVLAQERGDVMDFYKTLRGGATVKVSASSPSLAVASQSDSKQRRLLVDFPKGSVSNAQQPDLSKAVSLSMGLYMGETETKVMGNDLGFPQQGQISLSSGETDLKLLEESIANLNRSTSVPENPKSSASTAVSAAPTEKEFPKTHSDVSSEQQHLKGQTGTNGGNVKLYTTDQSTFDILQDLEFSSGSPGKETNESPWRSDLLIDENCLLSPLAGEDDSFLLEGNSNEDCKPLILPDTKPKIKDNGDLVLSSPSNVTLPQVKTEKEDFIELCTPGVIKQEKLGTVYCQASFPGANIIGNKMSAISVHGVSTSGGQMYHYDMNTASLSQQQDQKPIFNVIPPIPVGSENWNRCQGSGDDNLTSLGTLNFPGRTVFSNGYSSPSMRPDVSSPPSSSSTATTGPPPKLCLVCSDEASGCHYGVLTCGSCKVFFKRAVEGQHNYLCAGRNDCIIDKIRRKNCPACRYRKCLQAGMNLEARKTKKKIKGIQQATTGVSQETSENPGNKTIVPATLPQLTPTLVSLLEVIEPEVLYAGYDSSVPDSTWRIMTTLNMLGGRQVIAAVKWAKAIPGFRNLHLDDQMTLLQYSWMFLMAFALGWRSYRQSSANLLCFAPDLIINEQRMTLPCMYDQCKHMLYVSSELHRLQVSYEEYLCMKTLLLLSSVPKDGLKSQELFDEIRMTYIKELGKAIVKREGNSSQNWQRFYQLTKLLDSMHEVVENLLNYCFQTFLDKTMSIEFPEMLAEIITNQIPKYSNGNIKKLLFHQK
# [3] = target: Glucocorticoid receptor (Homo sapiens) (UniProt P04150); assay: GR-EFC Redistribution (AID 451; calls by dose curve; also: potency is read from the fitted curve at half-maximal effect); details: CHO-K1 GR-EFC translocation, beta-gal luminescence, 2 h
# In short: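 CHO-K1 cells expressing nuclear EA and GR-ED fragments of b-gal; compounds titrated up to 46 uM final, 2 h at 37 C. GR nuclear translocation read as complemented b-gal luminescence after 1 h RT detection.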
# [4] = target: Mitogen-activated protein kinase 10 (Mus musculus) (UniProt Q61831); assay: JNK3 AlphaScreen Assay (AID 530; active = well fitted curve in either direction with a large enough effect, not every such curve was filed as active;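 also: kinase came from lysate of stimulated human HepG2 cells; signal reports phosphorylation of biotinylated GST-cJun 1-79 at Ser73 with 10 µM ATP; % is scaled to controls: 0 for no effect and ±100 for the full control effect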)
# In short: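 HepG2 lysate (IL-1b/TNFa pre-activated) + biotin-GST-cJun 1-79 + anti-pSer73 cJun; cpd titration, 15 min RT; ATP 10 uM start; Tris pH 7.6, MgCl2, DTT, vanadate; beads in EDTA buffer; AlphaScreen.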
# [5] = target: 3',5'-cyclic-AMP phosphodiesterase 4B (Homo sapiens) (UniProt Q07343); assay: qHTS Assay for Inhibitors of PDE-IV (AID 607; active = well fitted activation curve with a large enough effect in the main read-out, with a control signal flat, not every such curve was filed as active; also: % of control where 0% means no effect)
# Sequence of 3',5'-cyclic-AMP phosphodiesterase 4B (Homo sapiens) (Q07343 whole entry, looked up): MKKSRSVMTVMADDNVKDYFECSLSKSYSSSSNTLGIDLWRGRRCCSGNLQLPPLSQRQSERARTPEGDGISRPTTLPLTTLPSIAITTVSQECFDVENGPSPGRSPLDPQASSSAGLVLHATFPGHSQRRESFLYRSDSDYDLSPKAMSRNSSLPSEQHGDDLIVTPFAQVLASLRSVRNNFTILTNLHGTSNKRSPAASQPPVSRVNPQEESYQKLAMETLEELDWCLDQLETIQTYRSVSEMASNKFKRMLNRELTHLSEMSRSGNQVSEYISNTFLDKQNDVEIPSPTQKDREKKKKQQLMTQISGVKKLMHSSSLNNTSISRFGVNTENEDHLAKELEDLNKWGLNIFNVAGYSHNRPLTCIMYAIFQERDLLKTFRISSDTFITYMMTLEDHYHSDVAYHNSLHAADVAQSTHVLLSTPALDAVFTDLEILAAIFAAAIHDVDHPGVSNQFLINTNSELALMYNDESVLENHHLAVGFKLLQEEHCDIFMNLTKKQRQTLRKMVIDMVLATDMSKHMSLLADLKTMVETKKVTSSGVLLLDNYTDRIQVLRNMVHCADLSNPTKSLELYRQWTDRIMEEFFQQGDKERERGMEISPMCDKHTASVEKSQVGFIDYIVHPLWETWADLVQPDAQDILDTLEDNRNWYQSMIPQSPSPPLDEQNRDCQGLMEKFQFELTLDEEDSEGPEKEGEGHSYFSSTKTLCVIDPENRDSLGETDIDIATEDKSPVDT
# In short: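 The readout is membrane depolarisation from a cAMP-sensing CNG channel, detected with a potential dye at ex 535/em 590. Cells were HEK293-derived (endogenous PDE-IV) at 1000 cells/well, titrated up to 22.9 uM final.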
# [6] = target: Cytochrome P450 2C9 (Homo sapiens) (UniProt P11712); assay: qHTS Assay for Inhibitors and Substrates of Cytochrome P450 2C9 (AID 883); also: nearly all actives have a fitted effect of over 60% in size; also: potency is read from the fitted curve at half-maximal effect
# Sequence of Cytochrome P450 2C9 (Homo sapiens) (P11712 whole entry, looked up): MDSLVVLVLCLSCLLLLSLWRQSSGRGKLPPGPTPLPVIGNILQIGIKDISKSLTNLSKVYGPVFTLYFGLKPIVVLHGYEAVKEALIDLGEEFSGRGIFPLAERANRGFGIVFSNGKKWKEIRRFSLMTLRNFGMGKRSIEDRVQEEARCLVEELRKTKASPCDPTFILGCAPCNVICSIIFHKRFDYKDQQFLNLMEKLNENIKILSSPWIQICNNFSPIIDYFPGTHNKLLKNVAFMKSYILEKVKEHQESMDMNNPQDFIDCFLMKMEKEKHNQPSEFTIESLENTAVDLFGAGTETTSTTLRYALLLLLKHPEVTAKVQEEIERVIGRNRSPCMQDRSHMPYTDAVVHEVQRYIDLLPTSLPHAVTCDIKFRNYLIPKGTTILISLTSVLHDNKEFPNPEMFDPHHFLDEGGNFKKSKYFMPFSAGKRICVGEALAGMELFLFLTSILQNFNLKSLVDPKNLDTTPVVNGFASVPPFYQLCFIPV
# In short: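 10nM CYP2C9 + 100uM Luciferin-H (=KM), 25mM KPO4; cpd 10 min 37C; NADPH regen, 60 min 37C; stop/detect with P450 Glo-Buffer 20 min; luminescence. Norm. to 57uM sulphaphenazole as full inhibition.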
# [7] = target: Cytochrome P450 2D6 (Homo sapiens) (UniProt P10635); assay: qHTS Assay for Inhibitors and Substrates of Cytochrome P450 2D6 (AID 891); also: potency is read from the fitted curve at half-maximal effect; nearly all actives have a fitted effect of over 60% in size
# Sequence of Cytochrome P450 2D6 (Homo sapiens) (P10635 whole entry, looked up): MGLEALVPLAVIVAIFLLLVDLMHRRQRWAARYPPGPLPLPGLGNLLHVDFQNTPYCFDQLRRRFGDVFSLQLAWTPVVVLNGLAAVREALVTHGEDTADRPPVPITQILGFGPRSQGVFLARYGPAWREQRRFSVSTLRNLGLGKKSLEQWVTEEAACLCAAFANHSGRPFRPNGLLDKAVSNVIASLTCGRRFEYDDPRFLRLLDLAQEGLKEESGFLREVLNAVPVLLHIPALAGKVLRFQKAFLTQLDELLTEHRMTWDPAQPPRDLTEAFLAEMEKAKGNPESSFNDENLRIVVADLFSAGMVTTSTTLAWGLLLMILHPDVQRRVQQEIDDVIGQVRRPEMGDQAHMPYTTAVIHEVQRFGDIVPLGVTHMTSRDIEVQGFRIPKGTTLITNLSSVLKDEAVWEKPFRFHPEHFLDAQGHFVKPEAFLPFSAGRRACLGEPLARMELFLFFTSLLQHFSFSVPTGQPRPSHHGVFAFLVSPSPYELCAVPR
# In short: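 Luminescent read-out of luciferin formed by 5 nM human CYP2D6 demethylating 30 uM Luciferin-ME EGE (Km level) over 60 min at room temperature after NADPH regeneration addition. Data normalized to full inhibition by 1.43 uM quinidine.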
# [8] = target: Cytochrome P450 2C19 (Homo sapiens) (UniProt P33261); assay: qHTS Assay for Inhibitors and Substrates of Cytochrome P450 2C19 (AID 899); also: nearly all actives have a fitted effect of over 60% in size; also: potency is read from the fitted curve at half-maximal effect
# Sequence of Cytochrome P450 2C19 (Homo sapiens) (P33261 whole entry, looked up): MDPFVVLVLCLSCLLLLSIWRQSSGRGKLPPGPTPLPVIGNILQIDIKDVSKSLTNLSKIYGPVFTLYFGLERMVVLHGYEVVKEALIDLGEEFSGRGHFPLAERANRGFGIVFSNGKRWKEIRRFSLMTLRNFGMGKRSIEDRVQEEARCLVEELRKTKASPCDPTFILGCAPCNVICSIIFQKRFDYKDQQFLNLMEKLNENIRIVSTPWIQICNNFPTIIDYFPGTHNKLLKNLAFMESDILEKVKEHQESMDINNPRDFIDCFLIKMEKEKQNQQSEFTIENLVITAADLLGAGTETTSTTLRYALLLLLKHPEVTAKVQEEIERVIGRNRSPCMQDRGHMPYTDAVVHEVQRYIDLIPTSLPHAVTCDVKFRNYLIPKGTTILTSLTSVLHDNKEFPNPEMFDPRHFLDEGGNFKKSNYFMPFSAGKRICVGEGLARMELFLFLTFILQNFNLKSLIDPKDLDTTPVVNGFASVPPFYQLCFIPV
# In short: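 Luminescent read-out of luciferin formed from Luciferin-H EGE (10uM, equal to KM). Enzyme 5nM in 50mM KPO4; compound added, 10 min at 37C, then NADPH regenerating system for 60 min at 37C. Full inhibition defined by 57uM ketoconazole.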
# [9] = AP1 Signaling Pathway (AID 357; active = well fitted curve in either direction with a large enough effect, not every such curve was filed as active;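 also: ME-180 reporter cells stimulated with EGF at its EC50 level; % is scaled to controls: 0 for no effect and ±100 for the full control effect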); details: ME-180 AP-1-bla reporter, EGF-induced, beta-lactamase ratio, 5 h; at 17.2 µM (top of the series) unless noted
# In short: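 First, ME-180 AP-1-bla cells were cultured overnight at 37 °C in low-serum Opti-MEM. Next, titrated compounds with EC50 EGF were incubated 5 hours. Finally, CCF4 was added for 2.5 hours and the 460/530 nm ratio recorded.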
# [10] = Stat Signaling Pathway (AID 446; active = well fitted curve in either direction with a large enough effect, not every such curve was filed as active;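 also: ME-180 cervical cancer cells given 40 pM IL-6 alongside compound; SIE-controlled beta-lactamase reporter measured as 460/530 nm FRET emission ratio; % is scaled to controls: 0 for no effect and ±100 for the full control effect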)
# In short: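 Emission at 460 and 530 nm (excitation 405 nm) reports SIE-controlled beta-lactamase in ME-180 cells. Cells received compound with 40 pM IL-6 for 5 hrs at 37 C; data scaled between 300 pM IL-6 and 125 nM JAK-inhibitor controls.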
# [11] = qHTS Assay for Identification of Small Molecule Agonists for Hypoxia Response Element Signaling Pathway (AID 914; active = well fitted activation curve with a large enough effect in the signal ratio, with a control signal flat, not every such curve was filed as active; the % refers to the signal ratio; also: potency is read from the fitted curve at half-maximal effect); details: ME-180 (cervical carcinoma) HRE-bla reporter, beta-lactamase ratio, CoCl2, 17 h; activation: stronger effect = higher value
# In short: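 HRE-bla ME-180 assay for agonist-like enhancement of an EC50 CoCl2 stimulus: 17 h at 37 degrees Celsius, CCF4 for 2.5 h, ratiometric 460/530 nm signal converted to %Activity and fitted to AC50.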
# [12] = target: Guanine nucleotide-binding protein G(i) subunit alpha-1 (Homo sapiens) (UniProt P63096); assay: qHTS Assay for Inhibitors of RGS12 GoLoco Motif Activity (Green Fluorophore) (AID 879);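 also: 0% = labeled peptide with Gαi1 and full inhibition = labeled peptide alone without protein; negative values mean loss of peptide binding seen as reduced polarization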
# In short: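 A drop in FITC polarization marked displacement of the FITC-tagged RGS12 GoLoco peptide (10 nM) from Gαi1 (50 nM). Compounds were incubated 10 min at room temperature in Tris pH 7.5 buffer containing 150 mM NaCl, 0.1 mM GDP and 0.05% NP40; unlabeled peptide titration served as control.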
# [13] = qHTS Assay for Identification of Small Molecule Agonists for Thrombopoietin (TPO) Signaling Pathway (AID 917); also: % is scaled to controls: 0 for no effect and ±100 for the full control effect
# In short: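 Stimulation at the TPO EC50 (26 pM final) was used to detect activators. Ba/F3 mouse cells bearing human TPO receptor and a luciferase reporter under the Glycoprotein IIb promoter were exposed to compounds for 24 hrs at 37 C.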
# [14] = target: Pyruvate kinase PKM (Homo sapiens) (UniProt P14618); assay: qHTS Assay for Activators of Human Muscle Pyruvate Kinase (AID 954; active = well fitted curve in the direction sought with a large enough effect, not every such curve was filed as active;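 also: 0% = uninhibited enzyme and -100% = no enzyme or full thiadiazolimine inhibition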)
# In short: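 PKM2, human, >95% pure, 0.1 nM; PEP 0.5 mM (Km), ADP 0.1 mM; 50 mM imidazole pH 7.2, 50 mM KCl, 0.01% Tween 20, 0.05% BSA; 1 h RT; luciferase luminescence readout.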
# [15] = target: Alpha-galactosidase (Coffea arabica) (UniProt Q42656); assay: Counterscreen for Glucocerebrosidase Inhibitors: qHTS Assay for Coffee Bean alpha-Galactosidase at pH 4.5 (AID 957);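 also: plate controls were enzyme alone for no effect and no enzyme for full effect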
# Sequence of Alpha-galactosidase (Coffea arabica) (Q42656 whole entry, looked up): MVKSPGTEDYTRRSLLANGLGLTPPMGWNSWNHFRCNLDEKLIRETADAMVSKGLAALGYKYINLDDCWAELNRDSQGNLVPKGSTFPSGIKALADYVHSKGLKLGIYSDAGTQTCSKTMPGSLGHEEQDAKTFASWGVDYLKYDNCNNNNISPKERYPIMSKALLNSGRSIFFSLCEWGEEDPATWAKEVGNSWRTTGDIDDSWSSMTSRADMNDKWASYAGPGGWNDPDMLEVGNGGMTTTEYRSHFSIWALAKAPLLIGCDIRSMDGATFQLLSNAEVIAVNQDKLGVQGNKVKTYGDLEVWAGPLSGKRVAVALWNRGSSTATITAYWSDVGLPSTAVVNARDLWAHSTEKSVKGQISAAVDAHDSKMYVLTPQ
# In short: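 Quantitative HTS of compounds (0.7 nM to 77 uM) against coffee bean alpha-galactosidase at pH 4.5, measuring 4-methylumbelliferone fluorescence released from 80 uM substrate.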
# [16] = target: Alpha-galactosidase A (Homo sapiens) (UniProt P06280); assay: Counterscreen for Glucocerebrosidase Inhibitors: qHTS Assay for Human alpha-Galactosidase at pH 4.5 (AID 992); also: 0% is about no effect
# Sequence of Alpha-galactosidase A (Homo sapiens) (P06280 whole entry, looked up): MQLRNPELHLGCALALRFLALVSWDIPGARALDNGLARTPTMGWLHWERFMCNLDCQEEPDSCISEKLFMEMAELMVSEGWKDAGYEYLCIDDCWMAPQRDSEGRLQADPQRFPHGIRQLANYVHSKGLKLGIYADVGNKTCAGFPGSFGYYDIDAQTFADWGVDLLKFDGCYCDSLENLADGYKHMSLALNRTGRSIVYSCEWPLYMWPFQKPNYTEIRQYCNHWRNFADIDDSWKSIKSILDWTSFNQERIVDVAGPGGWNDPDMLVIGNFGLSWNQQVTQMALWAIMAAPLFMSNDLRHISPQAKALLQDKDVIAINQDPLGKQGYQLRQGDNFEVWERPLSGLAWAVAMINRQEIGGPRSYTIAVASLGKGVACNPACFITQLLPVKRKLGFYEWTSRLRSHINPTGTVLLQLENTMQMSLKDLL
# In short: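 Fluorogenic 4-MU alpha-D-galactoside (80 uM) hydrolysis, 2 nM enzyme, pH 4.5 citrate buffer + 0.005% Tween-20; 20 min RT; NaOH/glycine pH 10 stop; Ex365/Em440. Compounds titrated 0.7 nM–77 uM; Hill-equation AC50.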
# [17] = target: alpha-glucosidase (Oryza sativa, rice) (UniProt Q653V4); assay: Counterscreen for Glucocerebrosidase Inhibitors: qHTS Assay for Rice alpha-Glucosidase at pH 5.0 (AID 997);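 also: 0% = full activity with enzyme and -100% = basal without enzyme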
# In short: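 Endpoint fluorogenic assay at pH 5.0: compounds (0.7 nM to 77 uM) titrated against 4 nM rice enzyme and 400 uM 4-MU-alpha-glucoside for 20 min at room temperature; NaOH/glycine stop, read ex 365/em 440 nm, Hill-fitted AC50.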
# [18] = target: Alpha-galactosidase (Coffea arabica) (UniProt Q42656); assay: Counterscreen for Glucocerebrosidase Inhibitors: qHTS Assay for Coffee Bean alpha-Galactosidase at pH 5.9 (AID 998);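 also: plate controls were uninhibited enzyme for no effect and no-enzyme basal signal for full effect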
# In short: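 Enzyme 2 nM + cpd (0.7 nM–77 uM titration) + 4-MU-alpha-Gal 80 uM, pH 5.9 citrate/Tween-20, RT 20 min, NaOH/glycine stop pH 10, fluor 365/440. Normalized to no-enzyme and full-activity controls; Hill-fit AC50.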
# [19] = target: Cytochrome P450 3A4 (Homo sapiens) (UniProt P08684); assay: qHTS Assay for Inhibitors and Substrates of Cytochrome P450 3A4 (AID 884); also: potency is read from the fitted curve at half-maximal effect; nearly all actives have a fitted effect of over 50% in size
# Sequence of Cytochrome P450 3A4 (Homo sapiens) (P08684 whole entry, looked up): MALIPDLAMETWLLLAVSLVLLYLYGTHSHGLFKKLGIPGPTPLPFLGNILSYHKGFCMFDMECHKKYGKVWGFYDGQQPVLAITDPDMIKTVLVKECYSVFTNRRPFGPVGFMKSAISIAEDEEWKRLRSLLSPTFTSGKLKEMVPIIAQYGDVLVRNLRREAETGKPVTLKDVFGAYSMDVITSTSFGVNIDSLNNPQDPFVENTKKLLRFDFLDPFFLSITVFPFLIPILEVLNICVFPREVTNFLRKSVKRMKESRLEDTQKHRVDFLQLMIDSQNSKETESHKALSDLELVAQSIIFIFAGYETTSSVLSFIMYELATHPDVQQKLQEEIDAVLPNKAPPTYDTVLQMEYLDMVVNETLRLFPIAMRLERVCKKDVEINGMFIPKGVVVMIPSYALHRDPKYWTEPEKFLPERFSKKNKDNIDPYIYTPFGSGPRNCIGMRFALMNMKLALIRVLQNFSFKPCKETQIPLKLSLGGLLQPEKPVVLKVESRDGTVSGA
# In short: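 Luminescent readout of luciferin produced by CYP3A4 (20 nM) dealkylation of Luciferin-PPXE, 25 uM (its KM). NADPH-driven reaction ran 60 min at RT after 10 min compound preincubation; data scaled to 57 uM ketoconazole as 100% inhibition.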
# [20] = target: Cytochrome P450 3A4 (Homo sapiens) (UniProt P08684); assay: qHTS Assay for Activators of Cytochrome P450 3A4 (AID 885); also: nearly all actives have a fitted effect of over 65% in size
# In short: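 Activators are scored by enhanced luminescence from CYP3A4 conversion of luciferin-PPXE (25uM, equal to KM) to luciferin, after 60 min at RT with an NADPH-regenerating system.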
# [21] = target: Ubiquitin carboxyl-terminal hydrolase 1 (Homo sapiens) (UniProt O94782); assay: Inhibitors of USP1/UAF1: Pilot qHTS (AID 504865);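 also: rhodamine fluorescence freed from ubiquitin-rhodamine substrate followed over time; top concentration of the series differs between compounds; % is scaled to controls: 0 for no effect and ±100 for the full control effect; nearly all actives have a fitted effect of over 35% in size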
# In short: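 USP1/UAF1 complex at 1 nM preincubated 15 min at room temperature with compound, then Ub-Rho substrate added at 150 nM final. Fluorescence (480/540 nm) read kinetically in 50 mM HEPES pH 7.8, 0.5 mM EDTA, 1 mM TCEP, 0.1 mg/ml BSA, 0.01% Tween-20.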
structure (smiles),measurement,setting,value
CN1CCc2cc3c(cc2[C@@H]1[C@H]1OC(=O)c2c1ccc1c2OCO1)OCO3,Potency,[1],15.8 µM (active) and 12.6 µM (active)
same,Potency,[2],> 46 µM
same,Potency,[3],> 46 µM
same,outcome,[4],inactive
same,outcome,[5],inactive
same,Potency,[6],3.98 µM (active)
same,Potency,[7],15.8 µM (active)
same,Potency,[8],100 nM (active) and 15.8 nM (active)
C[C@@H](CO)NC(=O)[C@H]1C=C2c3cccc4[nH]cc(c34)C[C@H]2N(C)C1,Potency,[1],31.6 µM (active)
same,Potency,[2],> 46 µM
same,Potency,[3],> 46 µM
same,outcome,[4],inactive
same,outcome,[5],inactive
same,Potency,[6],inactive
same,Potency,[7],12.6 µM (active)
same,Potency,[8],inactive
c1cc2c(cc1[C@H]1OC[C@H]3[C@@H]1CO[C@H]3c1ccc3c(c1)OCO3)OCO2,Potency,[1],2 µM (active)
same,Potency,[2],> 46 µM
same,Potency,[3],> 46 µM
same,outcome,[4],inactive
same,outcome,[5],inactive
same,Potency,[6],3.98 µM (active)
same,Potency,[7],15.8 µM (active)
same,Potency,[8],3.16 µM (active)
CCCCOCCCn1c(N)c(C(=O)OCCOC)c2nc3ccccc3nc21,"activity change, negative = inhibition",[9],-2.11%
same,outcome,[10],inactive
same,Potency,[2],> 20.6 µM
Nc1c(C(=O)NCc2ccco2)c2nc3ccccc3nc2n1CCN1CCCCC1,"activity change, negative = inhibition",[9],29.1%
same,Potency,[2],> 20.6 µM
same,Potency,[11],7.94 µM (active)
CCOc1ccccc1-n1c(O)c(C=Nc2c(C)n(C)n(-c3ccccc3)c2=O)c(=O)[nH]c1=O,"activity change, negative = inhibition",[9],-0.373%
same,outcome,[10],inactive
same,Potency,[2],> 20.6 µM
CC(C)[C@@]1(NC(=O)[C@@H]2C[C@H]3c4cccc5[nH]cc(c45)C[C@@H]3N(C)C2)O[C@@]2(O)[C@H]3CCCN3C(=O)[C@@H](Cc3ccccc3)N2C1=O,Potency,[1],inactive
same,Potency,[2],> 46 µM
same,Potency,[3],> 46 µM
same,outcome,[4],inactive
same,outcome,[5],inactive
same,Potency,[6],1.26 µM (active)
same,Potency,[8],3.16 µM (active)
CCC(=NCCN1CCCCC1)c1c(O)n(C)c(=O)n(C)c1=O,"activity change, negative = inhibition",[9],9.93%
same,outcome,[10],inactive
same,Potency,[2],> 20.6 µM
C[C@@H]1O[C@@H](O[C@H]2C[C@@H](O)[C@]3(CO)[C@@H]4[C@@H](O)C[C@]5(C)[C@H]([C@@H]6COC(=O)C6)CC[C@@]5(O)[C@H]4CC[C@@]3(O)C2)[C@H](O)[C@H](O)[C@@H]1O,Potency,[1],inactive
same,outcome,[10],inactive
same,Potency,[2],> 46 µM
same,Potency,[3],> 46 µM
same,outcome,[5],inactive
same,Potency,[12],inactive
same,outcome,[13],inactive
same,outcome,[14],inactive
same,outcome,[15],inactive
same,outcome,[16],inactive
same,outcome,[17],inactive
same,outcome,[18],inactive
C[C@@H](Cc1cccc(C(F)(F)F)c1)NCCCc1ccccc1,Potency,[1],3.98 µM (active)
same,Potency,[2],> 46 µM
same,Potency,[3],> 46 µM
same,outcome,[4],inactive
same,Potency,[19],5.01 µM (active)
same,Potency,[20],inactive
same,Potency,[7],0.0126 µM (active)
same,Potency,[8],1.26 µM (active)
same,Potency,[21],inactive
